The record followed here is PubChem BioAssay AID2069 (Sanford-Burnham Center for Chemical Genomics, 2009).

What is called inhibition is the change of the read-out against control, counted positive when it falls.

Among all 1,200 compounds or so, about 210 (18%) were called active. These entries were drawn from the full list. Unmarked numbers belong to inactive results. No stated cut-off is given here; in the data, active means inhibition above about 30%; inactive means the rest.

A short description of this assay: fluorescence readout artefact check – biochemical, HTRF, uHTS, artefact control for SUMOylation inhibitor project, confirmation (AID 2069). The conditions noted are these: HTRF interference counterscreen, at 35 µM, active compounds read high. (In general: TR-FRET usually uses a lanthanide donor and a delayed reading to cut background.)
For the compound `Cc1ccc(NC(=O)Cn2nc(C(=O)Nc3ccc(C)cc3)ccc2=O)cc1`, the inhibition was 4.7%. The figure for `CCc1ccc(NC(=O)C(CC)Sc2nc3cc4c(cc3c(=O)n2Cc2ccco2)OCO4)cc1` (stereo not given) is 6.65%. Then `O=C(Nc1ccccc1O)c1cc(S(=O)(=O)N2CCOCC2)c(Cl)cc1Cl`, with 10.6%; and `CCOC(=O)c1nn(-c2ccc3c(c2)CCN3C(C)=O)cc1O`, with 48.8% (active); and `N#Cc1c(N2CCN(c3ccc(F)cc3)CC2)nc(N)c2c(N)nc3c(c12)CC(=O)N3C1CC1`, with 16.5%. The figure for `Cc1cc[n+](-c2[nH]c(=O)sc2/C=N/N=C(\[O-])c2ccncc2)cc1` is -1.55%; for `CN(C)CCCn1c(N)c(C#N)c2nc3ccccc3nc21` it is 39.2% (active); for `Cc1ccc(NC(=O)CN2C(=O)S/C(=C/c3ccc(O)c([N+](=O)[O-])c3)C2=O)cc1C` it is -1.6%. For the compound `Cc1cc(C)cc(NC(=S)Nc2cccc3ccccc23)c1`, the inhibition is -13.7%. The figure for `CN1C(=O)c2cccc3c(S(=O)(=O)NCCc4ccccc4)ccc1c23` is 45% (active); for `O=C(Nc1cccc2nsnc12)c1ccc(-c2cccc(Cl)c2)o1` it is 25.9%; for `Cc1ccc(S(=O)(=O)c2cc3c(=O)n4ccccc4nc3n(Cc3ccco3)c2=N)cc1C` it is 9.75%. As for `Cc1cccc(/C=N/NC(=O)C(C)Nc2cccc3ccccc23)n1` (stereo not given), the inhibition was 1.6%. Regarding `COc1ccc(S(=O)(=O)/N=C2/NC(=O)/C(=C\c3ccco3)S2)cc1`, the inhibition is -10.3%. Then `COc1ccc(Cc2n[nH]c(=S)n2NC(=O)Nc2ccc(Cl)c(Cl)c2)cc1`, with 54.1% (active). Then `Cc1cc(NC(=O)CSc2nnc(Nc3ccccc3C)s2)no1`, with -1.2%; and `Cc1ccc(N2CCN(Cc3ccccc3)CC2=O)c(C)c1`, with -6.45%.

Consider `C=CCn1c(NS(=O)(=O)c2ccccc2)c(S(=O)(=O)c2ccc(C)cc2)c2nc3ccccc3nc21`, for which the inhibition is 23.6%. The figure for `COCC(C)N1C(=O)Cc2c1nc(N)c1c(N)nc(N3CCN(c4ccccc4F)CC3)c(C#N)c21` (stereo not given) is 19.1%; for `COc1ccccc1NC(=O)Cn1nc(C)n2cccc2c1=O` it is -4.55%; for `COc1cccc(NC(=O)Nc2nnc(-c3ccccc3SCc3ccccc3)s2)c1` it is 2.35%. Then `O=C(CNc1cccc2ccccc12)N/N=C/c1ccc([N+](=O)[O-])cc1`, with -4%; and `Cc1nnc(Sc2cc(NCCCO)c([N+](=O)[O-])c3nonc23)s1`, with -3.2%; and `C=CCN1C(=O)N(CC=C)c2cccc3cccc1c23`, with -6.45%.

Turning to `COc1ccc(CC2S/C(=N/N=C/c3ccccc3O)NC2=O)cc1` (stereo not given), the inhibition is 65.5% (active).

Regarding `COc1cc2c(cc1OC)-c1cc3ccc4c(c3c[n+]1CC2)OCO4`, the inhibition is 24.4%.

In the case of `CCN(CC(=O)c1c(N)n(C)c(=O)n(C)c1=O)c1cccc2ccccc12`, the inhibition is 11.8%. The figure for `CC(=O)NC1C(=O)N(CCN2CCOCC2)c2ccc(Br)cc21` (stereo not given) is 32.2% (active). Then `Cc1c(CC(=O)O)c(=O)oc2c(C)c(OCc3ccc(F)cc3Cl)ccc12`, with -7.8%; and `COc1cccc2c(SCC(=O)N/N=C/c3ccc(O)cc3O)cc(C)nc12`, with 15.7%; and `CN(C)c1cccc2cccc(N(C)C)c12`, with 13.3%. Then `O=C(Nc1ccc(N2CCOCC2)c2nonc12)C1CCCC1`, with -18.9%; and `NCCSc1c(-c2ccccc2)[nH]c2ccccc12`, with 0.7%. In the case of `CN(C)C=Nc1ccc2nc3c(cc2c1)[nH]c1ccccc13`, the inhibition is 53.9% (active).

Regarding `O=C(O)c1cccc([N+](=O)[O-])c1C(=O)Nc1cccc2ccccc12`, the inhibition is -3.8%. `Oc1ccc(/C=N/Nc2cc(N3CCCC3)nc(N3CCCC3)n2)cc1O`: the inhibition is 42.8% (active). Then `COc1ccc(C(c2c(C)[nH]n(-c3ccccc3)c2=O)c2c(C)[nH]n(-c3ccccc3)c2=O)cc1OC`, with 13.3%; and `Cc1cc(NCCO)c2cc(O)ccc2n1`, with 57.5% (active); and `CC1=C(C#N)C(=O)NC(=O)/C1=C\c1ccc(-c2ccc(C)cc2[N+](=O)[O-])o1`, with -1.55%. Consider `Cc1ccc(NC2=CC(=O)CC(c3ccco3)C2)c(N)c1` (stereo not given), for which the inhibition was 1%. The figure for `O=C(NCCc1ccccc1)c1ccc2nc(-c3ccco3)c(-c3ccco3)nc2c1` is 12.2%. As to `N#Cc1c2nc3ccccc3nc2n2cc(NC(=O)c3ccc(F)cc3)ccc12`, the inhibition was 3%.

On to `CC(=O)Oc1ccc2cc(-c3nc4ccccc4n3C)c(=O)oc2c1`, for which the inhibition is 38.6% (active). Then `CCOc1ccccc1CNc1ccc(O)cc1`, with -10.2%; and `Cc1c(N=C2C=CC(=O)c3ccccc32)c(=O)n(-c2ccccc2)n1C`, with -29.4%; and `Cc1nc2ccc(-c3nc4cc(N)ccc4o3)cc2[nH]1`, with 54.3% (active). Then `O=C(CSc1nnc(-c2ccco2)c(-c2ccco2)n1)c1ccccc1`, with 9%; and `Cc1nnc(N/N=C\c2ccc(-c3ccccc3[N+](=O)[O-])o2)n1N`, with 16%. The figure for `O=c1nc(Nc2ccc(Br)cc2)sc2ccc([N+](=O)[O-])cc12` is -4%; for `CCCC(=O)NC(=S)Nc1cccc2c(O)cccc12` it is 11.1%.

As to `Cc1onc(-c2ccccc2Cl)c1C(=O)NCc1ccco1`, the inhibition is 11.2%. Then `Cc1ccc(NC(=O)CCC(=O)OCC(=O)c2ccc(-c3ccccc3)cc2)cc1`, with -1.75%; and `COC1=C(Nc2ccccc2)C(=O)c2ccccc2C1=O`, with -14.2%.

For the compound `Nc1ccc2nn(-c3cccc4ccccc34)nc2c1`, the inhibition was 64.5% (active).

Take `Cc1cc(-c2csc(N)n2)c(C)n1Cc1ccco1`: the inhibition is -4.05%. Consider `COc1ccc(/C=C(\C#N)C(=O)OCC(=O)NCc2ccccc2Cl)cc1`, for which the inhibition is 6.4%.

Take `CC1=NN(c2ccccc2)C(=O)/C1=C/c1ccc(Cl)cc1`: the inhibition was -10.2%. In the case of `N=C1/C(=C/c2cccn2Cc2ccc(Cl)cc2)C(=O)N=C2SC=CN12`, the inhibition was 18.8%. The figure for `C=CCc1cccc(/C=N/NC(=O)CNc2cccc3ccccc23)c1O` is 4.7%; for `Cc1ccc(-n2nc(C)c3c2OC(N)=C(C#N)C3c2ccoc2)cc1` (stereo not given) it is 1.75%; for `Cc1nn2c3c(cnc2c1-c1ccc(Cl)cc1)C(=O)CC(c1ccco1)C3` (stereo not given) it is -0.9%. The figure for `O=[N+]([O-])c1cc([N+](=O)[O-])c2nonc2c1Nc1ccc(O)cc1` is -10.7%; for `NC(=S)n1[nH]c(-c2ccc([N+](=O)[O-])cc2)c(N=Nc2cccc(Cl)c2)c1=O` it is 10.7%. With `COc1ccc(-c2csc(CCN3N=C(C)CC3=O)n2)cc1`, the inhibition was -4.6%. In the case of `CCOCCCN1CN(Cc2ccco2)CNC1=S`, the inhibition was 39.1% (active).

Turning to `Cc1[nH][nH]c(=O)c1C(c1ccc(-c2ccc(C(=O)O)cc2)o1)c1c(C)[nH][nH]c1=O`, the inhibition was 0.5%.

On to `COc1ccc(S(=O)(=O)C(C#N)c2nc3ccccc3nc2N2CCC(C)CC2)cc1` (stereo not given), for which the inhibition was -6%.

Regarding `CC(=O)c1ccc2c(c1)C1C=CCC1C(C(=O)O)N2` (stereo not given), the inhibition was 70.7% (active). With `CCCCCCCn1c(NC(=O)CC)nc2ccccc21`, the inhibition was 4.3%.

As to `C/C(=N\OCc1nc2ccccc2c(=O)n1/N=C/c1cc(C)cc([N+](=O)[O-])c1O)c1ccccc1`, the inhibition was -17%. For the compound `Cn1c(C(=O)N2CCN(C(=O)c3ccco3)CC2)cc2c(=O)n3ccccc3nc21`, the inhibition was 57.9% (active). For the compound `CCCCCc1c2c(cc(O)c1C(=O)O)OC(=O)c1c(cc(OC)cc1C(=O)CCCC)O2`, the inhibition was 11.2%. `CCOC(=O)CCc1c(C)c(C#N)c2[nH]c3ccccc3n2c1=O`: the inhibition is 2.5%. For the compound `CN(C)c1cc(N/N=C/c2ccc(Cl)cc2)nc(N(C)C)n1`, the inhibition is 7%. Then `CC(C)c1ccc(NC(=S)Nc2cccc3ccccc23)cc1`, with -7.9%; and `CCOc1ccc(NC(=S)Nc2cccc3ccccc23)cc1`, with -13.5%.

As to `O=C(Cc1cc(=O)[nH][nH]1)N/N=C/c1cccc2ccccc12`, the inhibition is -6.95%. In the case of `CC(=O)c1ccc(NC(=O)Nc2cccnc2)cc1`, the inhibition was 41.8% (active).

With `NC(=O)c1ccc(N=C2C(=O)Nc3ccc([N+](=O)[O-])cc32)cc1`, the inhibition was -4.65%. Then `Cc1cc(/C=C2\C(=O)NN(c3ccccc3)C2=O)c(C)n1-c1ccccc1O`, with -1.5%; and `S=C(Nc1ccc(Cl)cc1)Nc1cccc2cnccc12`, with 1.3%; and `N#Cc1ccsc1NC(=O)CN1CCN(c2ccc(O)cc2)CC1`, with 14.3%.

With `CC1=NN(c2ccc(Cl)cc2)C(=O)C1C(c1cccc(O)c1)c1c(C)[nH]n(-c2ccc(Cl)cc2)c1=O` (stereo not given), the inhibition was -23.6%. As for `C[n+]1cccc2cccc([O-])c21`, the inhibition was 5.4%.

On to `CCOc1cccc2cc(-c3nnc(NCc4ccco4)s3)c(=O)oc12`, for which the inhibition was 26.9%.
